The list is not random: actives were taken first. Their share in the collection is about 5.2%.
Sfp PPTase inh = qHTS Assay for Inhibitors of Bacillus subtilis Sfp phosphopantetheinyl transferase (PPTase); 4'-phosphopantetheinyl transferase ffp (Bacillus subtilis), Q9F4F7; Biochemical Sfp PPTase activity, qHTS; Potency, µM, hits mostly inhibitors; 310,000 tested, 3.5% active; AID 1490, 2009;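 also: the enzyme is Sfp with the accession as filed and its product quenches rhodamine fluorescence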
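Buffer: 50 mM Hepes-Na pH 7.6, 10 mM MgCl2, 0.01% Nonidet P-40, 0.01% BSA. Enzyme 15 nM, pre-exposed to compound 15 min; substrates then added and fluorescence change tracked over 30 min.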
Tau fibril ThT = qHTS for Inhibitors of Tau Fibril Formation, Thioflavin T Binding | Microtubule-associated protein tau (Homo sapiens), P10636 | recombinant tau K18 P301L, heparin-induced fibrillization, ThT fluorescence | Potency, µM (doses to about 57.4 µM), hits mostly inhibitors | 270,000 tested, 2.1% active; also: nearly all actives have a fitted effect of over 55% in size
Target sequence (P10636 561-689 P618L limits assumed): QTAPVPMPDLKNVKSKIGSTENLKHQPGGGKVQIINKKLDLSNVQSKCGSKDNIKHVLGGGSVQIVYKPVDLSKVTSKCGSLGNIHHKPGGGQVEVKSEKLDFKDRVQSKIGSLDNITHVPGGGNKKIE
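Heparin-induced (20 uM) aggregation of recombinant human K18 P301L tau, 15 uM unlabeled with 0.24 uM labeled, pH 7 acetate buffer, 6 hr at 37 C with compound. Fibrils quantified by 30 uM ThT fluorescence after 1 hr ambient incubation.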
Tau FP inhib = qHTS for Inhibitors of Tau Fibril Formation, Fluorescence Polarization | K18 P301L tau heparin fibrillization, Alexa594 FP, 6 h | Potency, µM (doses to about 57.7 µM), actives largely listed as inhibitors | 280,000 tested, 0.39% active | AID 1468, 2008; also: nearly all actives have a fitted effect of over 55% in size
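Heparin (20 uM) drove fibril formation of recombinant tau K18 P301L, 15 uM unlabeled with 0.24 uM Alexa 594 label, for 6 hr at 37 C in 100 mM sodium acetate pH 7. Fluorescence polarization (555/632 nm) read 1 hr after 30 uM ThT.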
Coupling enz = qHTS Assay for Inhibitors of Fructose-1,6-bisphosphate Aldolase from Giardia Lamblia: Coupling assay counterscreen. coupling enzyme system counterscreen, AmpLite Red fluorescence. activity change, negative = inhibition, % at 58.2 µM, hits read low. 290,000 tested, 0.67% active; in the data active = activity change below about -30%
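Compounds tested against the coupling enzymes alone at 57.5 uM final; readout was AmpLite Red fluorescence (525/598 nm) after 20 min at RT.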
Tau fluor counter = Counterscreen qHTS for Inhibitors of Tau Fibril Formation, Fluorescence Polarization; 280,000 tested, 0.93% active; Potency, µM (doses to about 57.7 µM); tau K18 P301L (four-repeat tau fragment) Alexa594 fluorescence, heparin fibrillization; also: nearly all actives have a fitted effect of over 55% in size
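Human K18 P301L tau (15 uM unlabeled plus 0.24 uM Alexa 594-labeled, final) in 100 mM sodium acetate pH 7 was mixed with compound and 20 uM heparin and incubated 6 hr at 37 C.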
Each line names hits and unclear results; the compound was inactive in the other large screens; [ ] = another dose, or the depositor's remark. Unless noted, calls follow the shape of the dose curve; as a rule, active = well fitted curve in the direction sought with a large enough effect; inconclusive = small, poorly fitted or top-dose-only effect, or another doubt; inactive = no such curve, though single readings can be large; an effect the other way counts as inactive or inconclusive.

CO[C@@H]1COC(=O)C/C=C\[C@@H](C)[C@H](OC)COC(=O)C/C=C\[C@H]1C	none
COc1ccccc1NC(=O)CN(Cc1ccco1)C(=O)c1ccc(-n2nc(C)cc2C)cc1	none
CCOC(=O)N1CCC(=NNc2nc(C)cc(=O)[nH]2)CC1	Sfp PPTase inh 79µM, Tau fibril ThT inconclusive
COc1ccc(/C=N/Nc2nc(=O)[nH]nc2C)cc1[N+](=O)[O-]	Sfp PPTase inh inconclusive, Tau fibril ThT inconclusive
CCCC[n+]1ccn(-c2nc3ccccc3nc2[N-]S(=O)(=O)c2cccs2)c1	Sfp PPTase inh 35µM, Tau fibril ThT inconclusive
Cc1nn(-c2ccccc2)c(N2CCCC2)c1/C=N/Nc1ccc(S(N)(=O)=O)cc1[N+](=O)[O-]	Tau fibril ThT 5µM, Tau fluor counter 14µM[quencher]
CCN(CC)S(=O)(=O)c1cc(-c2ccc(=O)n(C(C)C(=O)Nc3cccc(C#N)c3)n2)ccc1C (stereo not drawn)	Tau fluor counter inconclusive (no result: Sfp PPTase inh, Coupling enz)
COCCN1C(=O)Cc2c1nc(N)c1c(N)nc(N3CCN(c4ccc(F)cc4)CC3)c(C#N)c21	Tau fibril ThT inconclusive
CC1=CSC2=NC(=O)/C(=C\c3cccn3-c3ccccc3)C(=N)N12	Sfp PPTase inh 10µM
Cc1ccc(-c2nc3c(c(=O)[nH]c(=O)n3Cc3ccccc3)n2Cc2ccccc2)o1	Sfp PPTase inh 12.6µM, Tau fibril ThT inconclusive, Tau FP inhib inconclusive
COc1ccc(OCCOCCOc2ccc(C)cc2[N+](=O)[O-])cc1	none
COc1ccc(C(=O)n2nc(-c3ccco3)nc2N)cc1OC	Tau fibril ThT inconclusive, Tau FP inhib inconclusive
O=C(c1ccccc1Cl)N1CCCCC1CCN1CCCCC1 (stereo not drawn)	none (no result: Sfp PPTase inh, Coupling enz)
CN(C)CCN1C(=O)c2oc3ccc(F)cc3c(=O)c2C1c1ccncc1 (stereo not drawn)	none
NC(=S)Cc1nc(-c2ccc(Cl)cc2)cs1	Sfp PPTase inh inconclusive, Tau fibril ThT 16µM, Tau FP inhib inconclusive, Tau fluor counter inconclusive
Cc1ccc(NNC(N)=S)cc1Cl	Sfp PPTase inh 13µM, Tau fibril ThT inconclusive
CCN1C(=O)c2ccccc2S(=O)(=O)c2ccc(C(=O)NCc3ccccc3Cl)cc21	none (no result: Sfp PPTase inh, Coupling enz)
C(=N\N(Cc1ccccc1)c1ccccc1)/c1cccnc1	Tau fibril ThT inconclusive
O=C1N=C(c2ccccc2)S/C1=C\c1cccs1	Sfp PPTase inh 35µM, Tau fibril ThT 7.9µM, Tau FP inhib inconclusive, Tau fluor counter inconclusive
Cc1ccc2c(nc3s/c(=C\c4ccc(-c5ccccc5C(=O)O)o4)c(=O)n32)c1C	none (no result: Tau fibril ThT, Tau FP inhib, Tau fluor counter)
CCOC(=O)N/N=C1\CC(C)CC(C)(C)C1 (stereo not drawn)	none
Cc1cc(C)c2c(N)c(S(=O)(=O)c3ccccc3)sc2n1	Sfp PPTase inh 89µM
CCOc1ccccc1NC(=O)N1CCC2(CC1)Oc1ccccc1C(=O)N2Cc1ccccc1F	none (no result: Sfp PPTase inh, Coupling enz)
NC(=O)Cc1nc(-c2ccc(F)cc2)cs1	none
COc1ccc(COc2cc(-c3cccc(OC)c3)nc3ccc(NC(=O)c4ccc(Cl)cc4)cc23)cc1	Tau FP inhib 20µM
CC1Cc2cc(/C(O)=C3/C(=O)C(=O)N(Cc4ccco4)C3c3cccs3)ccc2O1 (stereo not drawn)	Sfp PPTase inh 28µM
CC(=O)N1CCc2cc(Br)cc(S(=O)(=O)CCC(=O)N3CCN(c4ccccc4Cl)CC3)c21	none (no result: Sfp PPTase inh, Coupling enz)
COC(=O)COC(=O)c1ccccc1NC(=O)c1ccccc1	none
Cn1ccnc1C(=O)c1ccc(NN)c([N+](=O)[O-])c1	Tau fibril ThT 22.4µM, Tau fluor counter inconclusive
COc1cc(=O)n(C)c2c(OC[C@@H](O)C(C)(C)O)cccc12	none (no result: Tau fibril ThT, Tau FP inhib, Tau fluor counter)
O=[N+]([O-])c1ccc(Cl)c(-c2ccc(/C=N/n3cnnc3)o2)c1	none (no result: Tau fibril ThT, Tau FP inhib, Tau fluor counter)
Cc1ccc(-n2nc(-c3cccnc3)cc2C(=O)N2CCOCC2)c(C)c1	none
C[C@]12C=CC(=O)N[C@@H]1CC[C@@H]1C2CC[C@]2(C)C(C(=O)Nc3cc(C(F)(F)F)ccc3C(F)(F)F)CC[C@@H]12 (stereo partly drawn)	none (no result: Tau fibril ThT, Tau FP inhib, Coupling enz, Tau fluor counter)
O=C(Nc1ccc(N2CCOCC2)c(Cl)c1)c1ccc(Br)o1	Tau fibril ThT inconclusive, Tau FP inhib inconclusive, Coupling enz -32, Tau fluor counter inconclusive
CCn1c2ccccc2c2cc(CN3CCN(Cc4cc(OC)ccc4O)CC3)ccc21	Sfp PPTase inh 50µM, Tau fluor counter inconclusive
Cc1ccc(N2C(S)=C(C#N)C(=O)NC2c2ccco2)cc1 (stereo not drawn)	Tau fibril ThT inconclusive, Tau FP inhib inconclusive
Cc1cccc(-c2nnc(SCc3cc(=O)c4cccc(Cl)c4[nH]3)n2C)c1	none (no result: Sfp PPTase inh, Coupling enz)
Cc1ccc([N+](=O)[O-])cc1S(=O)(=O)Nc1ccc(O)c(Sc2ncn[nH]2)c1	Sfp PPTase inh 44.7µM (no result: Tau fibril ThT, Tau FP inhib, Coupling enz, Tau fluor counter)
Cc1ccc(Nc2c(-c3c[nH]c4ccccc34)nc3ccccn23)cc1	Tau fibril ThT inconclusive, Tau fluor counter 8.9µM[quencher] (no result: Sfp PPTase inh, Coupling enz)
CC[C@H](C)[C@H](NC(=O)[C@H](CCCNC(=N)N)NC(=O)[C@@H](NC(=O)[C@H](CCCNC(=N)N)NC(=O)[C@H](CCCCN)NC(=O)[C@H](CCCNC(=N)N)NC(=O)[C@@H](NC(=O)[C@H](CC(N)=O)NC(=O)[C@@H](N)CS)[C@@H](C)O)[C@@H](C)CC)C(=O)N[C@@H](CCC(N)=O)C(=O)N[C@@H](CCCNC(=N)N)C(=O)NCC(=O)N1CCC[C@H]1C(=O)NCC(=O)N[C@@H](CCCNC(=N)N)C(=O)N[C@@H](C)C(=O)N[C@@H](Cc1ccccc1)C(=O)N[C@H](C(=O)N[C@H](C(=O)N[C@H](C(=O)NCC(=O)N[C@@H](CCCCN)C(=O)O)[C@@H](C)CC)[C@@H](C)O)C(C)C	none (no result: Tau fibril ThT, Tau FP inhib, Tau fluor counter)
CSc1nnc(C)c(/C=C/Nc2ccc(Cl)cc2)n1	Tau fibril ThT 16µM
O=C(O)/C=C/C(=O)NNC(=O)c1ccccc1Br	Sfp PPTase inh 56.2µM
O=C1S/C(=C\C=C\c2ccco2)C(=O)N1c1ccc(O)cc1	Sfp PPTase inh inconclusive, Tau fibril ThT 14µM, Tau FP inhib inconclusive, Tau fluor counter 16µM[quencher]
COc1ccccc1OCC(=O)Nc1oc(-c2ccccc2)c(-c2ccccc2)c1C#N	none
C=CCn1c(SCC(=O)NCC2CCCO2)nc2scc(-c3ccco3)c2c1=O (stereo not drawn)	Tau fibril ThT inconclusive
Cc1ccn2c(Nc3ccc(C(C)C)cc3)c(-c3cccs3)nc2c1	none (no result: Sfp PPTase inh, Coupling enz)
CCOc1ccccc1NS(=O)(=O)c1cccs1	Coupling enz -41
CC(=O)Oc1ccc2oc(/C=C/N(C)C)c([N+](=O)[O-])c2c1	Tau fibril ThT 28µM
O=C(O)c1ccccc1Nc1cccc(OCc2ccc3ccccc3n2)c1	Sfp PPTase inh inconclusive, Tau fibril ThT 14µM, Tau fluor counter 8.9µM[quencher]
Cc1cccc(NC(=O)CCNS(=O)(=O)c2ccc3c(c2)CCCC(=O)N3)c1C	none (no result: Sfp PPTase inh, Coupling enz)
c1ccc(-c2nc(-n3ccnc3)nc(-n3ccnc3)n2)cc1	Sfp PPTase inh inconclusive, Coupling enz -51
CCS(=O)(=O)N1CCN(Cc2ccc([N+](=O)[O-])cc2)CC1	Sfp PPTase inh 79.4µM

Compound activity (PubChem)
